Compound activity from PubChem.
Most compounds without a hit are left out; they make up all but 6.8% or so of the library.
Autofluor 339 = intrinsic fluorescence of library compounds, ex339/em460 – biochemical, MLSMR library, data from DPM-DC assay, artefact control, profiling panel; fluorescence fold increase at 10 µM; compound autofluorescence, ex339/em460 nm, NADH buffer; active compounds read high; 1 = no-compound wells, NADH background; AID 709, 2007; 5.5% of 65,000 active;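 active = at 10 µM, mean starting fluorescence two-fold or more over control wells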;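 also: signal is the first read of a kinetic run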
NADH coupling = inhibitors of PK/LDH coupling enzymes, profiling panel, artefact control, biochemical, MLSMR library. coupled PK/LDH NADH assays, four targets. IC50, µM (series often up to 10 µM). 0.02% of 65,000 active;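 active = single-dose screening hits from any of four coupled enzyme assays that gave an IC50 when retested across doses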;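 also: the DPM-DC format reads NADH fluorescence rather than 340 nm absorbance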
Spn PMK inh = S. pneumoniae PMK inhibitors, primary screen, biochemical, mevalonate pathway, pilot trial included | phosphomevalonate kinase (Streptococcus pneumoniae D39) | purified PMK, PK/LDH-coupled NADH absorbance 340 nm | inhibition, % at 10 µM | 0.49% of 65,000 active;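 active = top-ranked compounds by inhibition in the single 10 µM screen, taking a fixed number of the strongest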
DPM-DC inhibit = S. pneumoniae DPM-DC inhibitors, primary screen, biochemical, PK/LDH-coupled NADH fluorescence; diphosphomevalonate decarboxylase (Streptococcus pneumoniae D39); purified DPM-DC; calls only at 10 µM; 0.49% of 65,000 active; AID 556, 2006;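 active = the 320 compounds with the highest percent inhibition in the single-dose primary screen, excluding strongly autofluorescent ones, cut at about 32% in these data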;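 also: kinetic rate of NADH fluorescence loss reporting ADP formed by the decarboxylase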
MK inhibit = S. pneumoniae MK inhibitors, primary screen, biochemical, PK/LDH-coupled NADH absorbance | purified MK, PK/LDH-coupled NADH absorbance 340 nm | inhibition, % at 10 µM | 0.48% of 65,000 active;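 active = ranked among the strongest by inhibition in the single 10 µM screen, a fixed top-ranked set picked for dose follow-up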
A340 absorber = compound light absorbance at 340 nm, profiling panel, artefact control, biochemical, MLSMR library, data from PS, PMK, MK assays | 65,000 tested, under 10 active | fold change at 10 µM | compound absorbance at 340 nm, fold over control;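 active = at 10 µM dose, initial 340 nm absorbance at least 2 fold that of control wells; inactive = change under 2 fold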;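 also: initial absorbance extrapolated from kinetic A340 decline of NADH oxidation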
Of the large screens only hits and unclear results are named; the others gave an inactive call.

CCN(CC(=O)Nc1cccc(OC)c1)C(=O)C1CCN(C(=O)Nc2ccccc2)CC1	none
O=C(CCN1CCN(CCC(=O)c2ccccc2)CC1)c1ccccc1	none
COCC(=O)N(Cc1cc2cc(OC)ccc2[nH]c1=O)c1ccccc1OC	Autofluor 339 2.6
CCOc1ccc(Br)cc1S(=O)(=O)Nc1ccccc1N1CCOCC1	none
CCOC(=O)CCc1c(C)c2ccc(O)cc2oc1=O	Autofluor 339 3.7 (not shown: DPM-DC inhibit)
CN1CCc2cc3c(c4c2C1CC41CCC(=NO)CC1)OCO3 (stereo not given)	none
CCOC(=O)N1CCN(C(=O)c2cn(C)c(=O)c3c2c2ccccc2n3C)CC1	Autofluor 339 3.5
CCCS(=O)(=O)N1CCN(Cc2ccccc2OCC)CC1	none
Nn1c(Nc2ccccc2)nc2ccccc2c1=O	none
Cc1cc(C)n(C(=O)c2ccc(C)c(S(=O)(=O)N3CCCC3)c2)n1	none
Cc1ccc(CN(C)C(=O)C2CCCN2C(=O)c2cccs2)o1 (stereo not given)	none
O=C(O)c1cc(S(=O)(=O)Nc2ccc3c(c2)OCCO3)c(Cl)cc1Cl	none
Clc1ccc2nc3ccccn3c2c1	Autofluor 339 2.2 (not shown: DPM-DC inhibit)
CCN1CCN(Cc2ccc(NC(=O)Nc3cccs3)cc2)CC1	none
CCOC(=O)c1ccc(NS(=O)(=O)c2cc(-c3nnnn3C(C)C)ccc2OC)cc1	none
Cc1nc(NCCO)c(C#N)c2c1COC(C)(C)C2	none (not shown: DPM-DC inhibit)
COc1ccc(OC)c(-c2cc(C(=O)Nc3cc(C)on3)no2)c1	Autofluor 339 2.75
CCOC(=O)CSc1nc(-c2ccncc2)ccc1C#N	none
CS(=O)(=O)N1CCN(C(=O)c2cc(-c3cccs3)nc3ccccc23)CC1	Autofluor 339 3.9 (not shown: DPM-DC inhibit)
COc1cc(OC)c(OC)cc1CN1CCN(c2ccccc2OC)CC1	MK inhibit 43.0
CC1CCN(c2nc(-c3ccco3)c3c(c2C#N)CC(C)(C)OC3)CC1	Autofluor 339 2.1 (not shown: DPM-DC inhibit)
Cc1oc2nc(SCCCC(=O)NCCO)nc(N)c2c1C	none
O=C(Nc1ccc(F)cc1)N(CCCN1CCOCC1)Cc1cc2cc3c(cc2[nH]c1=O)OCO3	Autofluor 339 2.7, Spn PMK inh 27, DPM-DC inhibit active
COc1cc(CNc2ccc3[nH]c(=O)[nH]c3c2)ccc1OCC(=O)NC(C)(C)C	Autofluor 339 4.9 (not shown: DPM-DC inhibit)
Cc1cccn2c(=O)c3cc(C#N)c(=N)n(Cc4ccncc4)c3nc12	none
COCCNC(=O)CN(C(=O)Cn1nnc2ccccc21)c1ccc(F)c(Cl)c1	none
CCOc1ccc(-c2cc3nc(C4CCN(C(=O)OC(C)(C)C)CC4)c(C(=O)O)cn3n2)cc1	Autofluor 339 4.4 (not shown: DPM-DC inhibit)
C=CCn1c(C(C)NC(=O)CCC)nc2ccccc21 (stereo not given)	none
CC(O)c1cc2c(cc1NC(=O)c1cnn3c1NC(c1ccco1)CC3C(F)(F)F)OCO2 (stereo not given)	none
O=c1[nH]c2cc3c(cc2cc1CN(Cc1ccccc1)Cc1nnnn1Cc1ccco1)OCCO3	Autofluor 339 2.5
COc1ccc(C(=O)N2CCC(C(=O)Nc3ccc(OC)c(OC)c3)CC2)cc1	none
COc1ccc2c3c(c(=O)oc2c1OCC(N)=O)CCCC3	Autofluor 339 2.5 (not shown: DPM-DC inhibit)
Cc1ccc(CN(C)CCc2ccccn2)cc1	MK inhibit 56
Cn1c2ccccc2c2c(C(=O)O)cn(C3CCCC3)c(=O)c21	Autofluor 339 2.1 (not shown: DPM-DC inhibit)
CNC(=O)c1ccc(-c2sc3nc(N4CCOCC4)c4c(c3c2N)CCCC4)o1	Autofluor 339 2.2 (not shown: DPM-DC inhibit)
O=C(Cc1cccs1)Nc1nnc(-c2ccncc2)s1	Autofluor 339 2.2 (not shown: DPM-DC inhibit)
CNc1oc(-c2ccco2)nc1C#N	Autofluor 339 3.95 (not shown: DPM-DC inhibit)
COc1cccc(CNC(=O)Cn2cccc2)c1	none
N#CCSc1n[nH]c2nc3c(c(=O)n12)C1(CCCC1)Cc1ccccc1-3	Autofluor 339 2.2 (not shown: DPM-DC inhibit)
O=C(O)c1cccn2c(=O)c3ccccc3nc12	NADH coupling 54µM, DPM-DC inhibit active
CCC(=O)Nc1ccc(-c2nnc(-c3ccccc3)o2)cc1	Autofluor 339 2.4 (not shown: DPM-DC inhibit)
CCN(CC)c1nc(C)c2c(c1C#N)CC(C)(C)OC2	none
Cn1ncc2c(Nc3ccc(-c4ccccc4)cc3)ncnc21	Autofluor 339 3.1, DPM-DC inhibit active
